Here are results for 39 compounds from PubChem BioAssay (EPA / NIEHS).

The source made the active and inactive calls. How the source made its calls: active means hit-call score of the fitted dose curve at least 0.9, where 1 is the maximum; inactive means score below 0.9.

One experiment can be described thus: ATG_PXRE_CIS: Attagene CIS-FACTORIAL HepG2 Assay for human Pregnane X Receptor Element (PXRE) (AID 2282957). The conditions noted are these: HepG2 Attagene CIS-FACTORIAL PXRE reporter, mRNA; actives raise or lower the signal. The method in brief: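 Read-out: fluorescence of reporter-specific RT-PCR products resolved by capillary electrophoresis, fitted bidirectionally relative to DMSO. Human HepG2 liver cells carried transfected cis-promoter reporter units and were exposed to chemicals for 24 h.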
Consider `C=CC(=O)NC(C)(C)CS(=O)(=O)O`, for which the result was inactive.

Regarding `O=C1CCCC(=O)O1`, the compound was classed as inactive.

As to `Cc1c(C)c([N+](=O)[O-])c(C(C)(C)C)c([N+](=O)[O-])c1C`, the AC50 was 1.93 µM (active).

As to `CCOc1ccc(N)c([N+](=O)[O-])c1`, the compound was called inactive.

With `COC=O`, the call was inactive.

Regarding `C[C@]12C=CC(=O)C=C1CC[C@@H]1[C@@H]2[C@@H](O)C[C@@]2(C)[C@H]1CC[C@]2(O)C(=O)CO`, the AC50 is 100 µM (active).

In the case of `CCC(C)OC(=O)c1ccc(O)cc1` (stereo not given), the AC50 was 27.8 µM (active).

Regarding `CC1=CC[C@H]2C[C@@H]1C2(C)C`, the outcome was inactive.

Consider `N#[N+]c1ccc2c(S(=O)(=O)[O-])cccc2c1O`, for which the compound was classed as inactive.

Take `Cc1cc(C)c(C)c(O)c1`: the AC50 was 42.3 µM (active).

Regarding `CCCCCCC1(C)CCC(=O)O1` (stereo not given), the AC50 was 30.3 µM (active).

Regarding `Cc1cccc(C(=O)O)c1`, the outcome was inactive.

As to `C=CC(C)(CCC=C(C)C)OC(=O)CC(C)C` (stereo not given), the AC50 is 6.26 µM (active).

Consider `CC/C=C\CCOC(=O)CCCCC`, for which the compound was called inactive.

On to `O=S1(=O)OC(c2ccc(O)cc2)(c2ccc(O)cc2)c2ccccc21`, for which the AC50 was 13.9 µM (active).

Regarding `O=C1C(N(CO)C(=O)NCO)N(CO)C(=O)N1CO` (stereo not given), the call was inactive.

In the case of `CC(CC=O)c1ccccc1` (stereo not given), the AC50 is 4.15 µM (active).

In the case of `CC(C)CCCC(C)CC=O` (stereo not given), the AC50 was 65.1 µM (active).

`CCN(Cc1cccc(S(=O)(=O)O)c1)c1ccc(C(=C2C=CC(=[N+](CC)Cc3cccc(S(=O)(=O)[O-])c3)C=C2)c2ccccc2)cc1`: the AC50 is 20.6 µM (active).

Consider `CCO[Si](CCCN=C=O)(OCC)OCC`, for which the AC50 was 13.9 µM (active).

On to `O=S(=O)(Oc1ccc(Cl)cc1Cl)c1ccccc1`, for which the AC50 is 2.2 µM (active).

For `ON(Cc1ccccc1)Cc1ccccc1`, the AC50 is 41.6 µM (active).

Take `CC1=CC[C@H](C(C)C)C=C1`: the AC50 is 1.98 µM (active).

`CC(C)=CCC[C@H](C)CCO`: the outcome was inactive.

As to `N#CCc1ccc(Cl)cc1Cl`, the AC50 was 61.8 µM (active).

On to `O=CN1CCCCC1`, for which the result was inactive.

With `CCN(CC#N)c1cccc(C)c1`, the AC50 is 45.3 µM (active).

For `CC(=O)OCc1ccco1`, the result was inactive.

For `CC(C)(C)C(=O)CCc1ccc(Cl)cc1`, the AC50 was 9.79 µM (active).

On to `COC(=O)/C=C\C(=O)O`, for which the AC50 was 30.7 µM (active).

Turning to `C1=Cc2ccccc2C1`, the AC50 was 9.16 µM (active).

Take `CCCCC/C=C\C/C=C\CCCCCCCC(=O)OC`: the AC50 is 5.54 µM (active).

For the compound `O=C1CCC(=O)N1Cl`, the call was inactive.

For the compound `C=C(C)[C@H]1CC=C(C)CC1`, the AC50 is 51 µM (active).

On to `N[C@H]1C(O)O[C@H](CO)[C@H](O)[C@@H]1O` (stereo not given in full), for which the call was inactive.

A further experiment in a line: ATG_PPRE_CIS: Attagene CIS-FACTORIAL HepG2 Assay for human Peroxisome Proliferator-activated Response Element (PPRE) (AID 2282958). The note with it: HepG2 PPRE cis-element reporter, Attagene transcription factor profiling; actives raise or lower the signal. Summed up: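 Endogenous PPRE-driven transcription is measured in HepG2 cells carrying transfected multi-reporter constructs. Reporter transcripts are quantified by RT-PCR, HpaI digestion and capillary electrophoresis 24 h after dosing. DMSO baseline, bidirectional fit.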
In the case of `C=CC(=O)NC(C)(C)CS(=O)(=O)O`, the compound was called inactive.

For the compound `O=C1CCCC(=O)O1`, the compound was called inactive.

Consider `Cc1c(C)c([N+](=O)[O-])c(C(C)(C)C)c([N+](=O)[O-])c1C`, for which the call was inactive.

As to `CCOc1ccc(N)c([N+](=O)[O-])c1`, the outcome was inactive.

Take `COC=O`: the compound was classed as inactive.

In the case of `CCC(C)OC(=O)c1ccc(O)cc1` (stereo not given), the AC50 was 100 µM (active).

As to `CC1=CC[C@H]2C[C@@H]1C2(C)C`, the compound was called inactive.

Turning to `Cc1cc(C)c(C)c(O)c1`, the result was inactive.

In the case of `CCCCCCC1(C)CCC(=O)O1` (stereo not given), the outcome was inactive.

For `Cc1cccc(C(=O)O)c1`, the outcome was inactive.

On to `C=CC(C)(CCC=C(C)C)OC(=O)CC(C)C` (stereo not given), for which the call was inactive.

Consider `CC/C=C\CCOC(=O)CCCCC`, for which the outcome was inactive.

Take `CC(CC=O)c1ccccc1` (stereo not given): the compound was called inactive.

For the compound `CC(C)CCCC(C)CC=O` (stereo not given), the compound was called inactive.

Turning to `CCO[Si](CCCN=C=O)(OCC)OCC`, the call was inactive.

`O=S(=O)(Oc1ccc(Cl)cc1Cl)c1ccccc1`: the result was inactive.

As to `Cc1ccc(C(C)(C)C)cc1`, the outcome was inactive.

In the case of `ON(Cc1ccccc1)Cc1ccccc1`, the compound was called inactive.

As to `COC(=O)c1c(C)cc(O)c(C)c1O`, the compound was classed as inactive.

Take `CCC(C)(C)C1CCCCC1OC(C)=O` (stereo not given): the compound was classed as inactive.

As to `O=CN1CCCCC1`, the outcome was inactive.

`CCN(CC#N)c1cccc(C)c1`: the compound was classed as inactive.

Consider `CC(C)(C)C(=O)CCc1ccc(Cl)cc1`, for which the result was inactive.

For `C1=Cc2ccccc2C1`, the compound was classed as inactive.

For `O=C1CCC(=O)N1Cl`, the result was inactive.

For the compound `N[C@H]1C(O)O[C@H](CO)[C@H](O)[C@@H]1O` (stereo not given in full), the outcome was inactive.

A short description of the next experiment: ATG_RORE_CIS: Attagene CIS-FACTORIAL HepG2 Assay for human RAR-related Orphan Receptor Element (RORE) (AID 2282959). The conditions noted are these: HepG2 Attagene cis-factorial RORE reporter, mRNA; actives raise or lower the signal. Summed up: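 RORE reporter transcripts reflecting endogenous factor activity were read after 24 h compound exposure of transfected HepG2 cells, using reverse transcription, PCR, fluorescent labelling and capillary electrophoresis sizing. Gain or loss fitted against DMSO.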
Take `C=CC(=O)NC(C)(C)CS(=O)(=O)O`: the outcome was inactive.

For `O=C1CCCC(=O)O1`, the compound was classed as inactive.

As for `Cc1c(C)c([N+](=O)[O-])c(C(C)(C)C)c([N+](=O)[O-])c1C`, the compound was called inactive.

In the case of `COC=O`, the compound was classed as inactive.

With `C[C@]12C=CC(=O)C=C1CC[C@@H]1[C@@H]2[C@@H](O)C[C@@]2(C)[C@H]1CC[C@]2(O)C(=O)CO`, the result was inactive.

With `CCC(C)OC(=O)c1ccc(O)cc1` (stereo not given), the result was inactive.

Take `CC1=CC[C@H]2C[C@@H]1C2(C)C`: the compound was called inactive.

Turning to `Cc1cc(C)c(C)c(O)c1`, the outcome was inactive.

Take `CCCCCCC1(C)CCC(=O)O1` (stereo not given): the compound was classed as inactive.

As for `C=CC(C)(CCC=C(C)C)OC(=O)CC(C)C` (stereo not given), the outcome was inactive.

As for `O=S1(=O)OC(c2ccc(O)cc2)(c2ccc(O)cc2)c2ccccc21`, the compound was classed as inactive.

Take `CC(C)CCCC(C)CC=O` (stereo not given): the compound was called inactive.

Regarding `CCO[Si](CCCN=C=O)(OCC)OCC`, the result was inactive.

With `O=S(=O)(Oc1ccc(Cl)cc1Cl)c1ccccc1`, the call was inactive.

Regarding `Cc1ccc(C(C)(C)C)cc1`, the result was inactive.

Take `CC(C)=CCC[C@H](C)CCO`: the compound was classed as inactive.

Take `COC(=O)c1c(C)cc(O)c(C)c1O`: the outcome was inactive.

For the compound `CCC(C)(C)C1CCCCC1OC(C)=O` (stereo not given), the outcome was inactive.

Turning to `N#CCc1ccc(Cl)cc1Cl`, the compound was called inactive.

For the compound `O=CN1CCCCC1`, the compound was called inactive.

`CCN(CC#N)c1cccc(C)c1`: the call was inactive.

In the case of `CC(=O)OCc1ccco1`, the compound was called inactive.

Regarding `CC(C)(C)C(=O)CCc1ccc(Cl)cc1`, the call was inactive.

In the case of `NC(=O)OCC(COC(N)=O)c1ccccc1`, the result was inactive.

Regarding `COC(=O)/C=C\C(=O)O`, the outcome was inactive.

Regarding `C1=Cc2ccccc2C1`, the result was inactive.

`CCCCC/C=C\C/C=C\CCCCCCCC(=O)OC`: the compound was called inactive.

As for `O=C1CCC(=O)N1Cl`, the compound was called inactive.

As to `N[C@H]1C(O)O[C@H](CO)[C@H](O)[C@@H]1O` (stereo not given in full), the compound was called inactive.

One may read the AC50 as the concentration giving half of the maximal activity seen.
